Screen size: about 69,000 compounds; about 8,600 (12%) showed an effect of 50% or more. This excerpt belongs to a sample that is enriched for strong results.
What follows are molecules tested on Plasmodium berghei (assay: Screen against P. berghei liver stage (PbLuc), transformed with Luciferase, at 10uM). Settings: tested at 10 uM.
Assay type: functional, HepG2

SMILES	INHIBITION [%]
CCC(C)CS(=O)(=O)NC(=O)C1CCC1 (configuration not stated)	62.3
CN1CCCC(c2cccc(Cc3ccccc3Cl)n2)C1 (configuration not stated)	51.7
NC(=O)C1CCCN1C1CCN(C(=O)c2cccc3c2OCO3)CC1 (configuration not stated)	8.59
COCC1c2nnn(C)c2CCN1C(=O)Cc1ccccn1 (configuration not stated)	-21.3
O=C(CCc1nc2cccnc2[nH]1)Nc1ccc2c(c1)NC(=O)CO2	14.8
CN(Cc1ccc(CCC(C)(C)O)cc1)Cc1cccc(O)c1	22.5
COCC(=O)N1CCC2(C1)c1ccccc1S(=O)(=O)N2CC1CC1 (configuration not stated)	17.6
Cc1cc(C(=O)NC2CCC3(CCC(=O)N3)CC2)no1 (configuration not stated)	-20.8
O=C1NC[C@H]2CN(Cc3ccnc4ccccc34)CCN12	-12.1
CC(C)c1nc(CN2CCN(C(=O)CN3CCOCC3)CC2)no1	13.3
CC(C)NC(=O)[C@H]1C[C@H]2CN(C(=O)NCCc3ccccc3)C[C@@H]1O2	5.67
O=C(O)Cn1nc(C2CC2)c2c(-c3cccs3)ccnc21	11.6
CCOc1ccccc1CNC(=O)N1CCC(Cc2cnn(C)c2)C1 (configuration not stated)	-12.45
Cc1cc(C)n(CC(=O)N2CCC(c3ccn4nccc4n3)CC2)n1	19.5
O=C(Nc1cc(Cl)ccn1)c1nc(N2CCCC2)ncc1Cl	-35
N#Cc1cccc(N2CCC(CO)(CCCc3ccccc3)CC2)n1	22
COc1ccc2c(c1)OCC(Cc1ccc(CN)cn1)C2 (configuration not stated)	-45.5
CNC(=O)c1ccc(C(=O)N2CCC(Nc3cccnn3)CC2)cn1	-0.219
CC(C)COC(=O)N1CCCN(C(C)c2nnc(CC(C)C)o2)CC1 (configuration not stated)	4.22
CN(Cc1cccc(OC(F)(F)F)c1)C(=O)c1cnsn1	68.6
CC(C)Oc1ccc(CC2=N[C@](C)(CO)CO2)cc1	16
CCC[C@H]1CN(S(=O)(=O)c2ccc(CC)s2)C[C@@H]1N	52.2

SMILES	INHIBITION [%]
CC(C)c1nn(C)c(N2CCOCC2)c1CNC(C)c1ccccn1 (configuration not stated)	23.7
NC(=O)C1CCCN1C(=O)c1cccc2c1OCO2 (configuration not stated)	-27.3
Cc1nc[nH]c1CN1CCN(C2CCOCC2)CC(C(N)=O)C1 (configuration not stated)	7.52
Cc1ccc2ncn(C(C)Cn3cccn3)c(=O)c2c1 (configuration not stated)	3.82
CCOc1nn(CC)cc1-c1nnc(SCc2cccnc2)n1CC	9
Cc1cccc(CS(=O)(=O)c2nnc([C@@H](N)Cc3ccccc3)o2)c1	23.1
CN(C)CCn1c2c(ccc1=O)CC(NC(=O)c1cnccn1)CC2 (configuration not stated)	14.6
CCc1cc(NCC(O)CN2CCCCC2)ncn1 (configuration not stated)	27.4
COCCc1nnc(NC(=O)CSCc2ccccc2)o1	2.84
CNC(=O)[C@H]1C[C@@H]2CN(S(=O)(=O)c3cccc(C)c3)C[C@@H]2N1C	50.7
COCCN(C/C=C/c1ccccc1)Cc1ccccn1	27.8
CC(=O)Nc1nc(C(=O)NCCOc2ccc(C)cc2)cs1	49.2
CCn1c(CN(C)C(=O)c2ccc(O)nc2)nc2ccccc21	-82.4
O=C(c1ccccc1)N1CCS(=O)(=O)[C@@H]2CCNCC[C@@H]21	38.2
N[C@@H]1c2ccccc2C2(CCN(c3ccc(C(F)(F)F)cn3)CC2)[C@H]1O	78.3
CCCN(Cc1cnn(C)c1)S(=O)(=O)c1cc(C)cc(F)c1	-6.11
COc1ncnc2c1CCN(C(=O)NCc1cccc(F)c1)CC2	17.2
CCC(C)(COc1ncccc1Cl)NCC(=O)NC1CCCCC1 (configuration not stated)	68.5
CCNC(=O)c1ccc(NC(=O)N(C)Cc2cccn2C)c(C)c1	54.6
CC(C)CN1CCN(C(=O)CCn2cccn2)CC1	2.4
COCC(=O)N1CC[C@@H]2O[C@@H](C)C[C@H]2C1	10.1
CCc1nnsc1C(=O)N1CCCN(Cc2ccc(C)cc2)CC1	29.4

SMILES	INHIBITION [%]
CCc1ccc(Cn2nccc2NC(=O)C2CCS(=O)(=O)C2)cc1 (configuration not stated)	11.8
CCc1c(C)sc2nc3n(CCN4CCCCC4)nc(SC)n3c(=O)c12	35.1
N#Cc1nccnc1N1CCC(C(O)c2cccs2)CC1 (configuration not stated)	42.4
O=C(c1ccc(NC2CC2)nc1)N1CCCC(n2ccnc2)C1 (configuration not stated)	31.32
O=C(NCc1ccc(F)cc1)NCC(O)(c1cccs1)C1CC1 (configuration not stated)	-11.8
CCC(C(=O)NC)N(c1cccc(C)c1)S(C)(=O)=O (configuration not stated)	0.547
Cn1ccnc1CN(CCO)Cc1ccc(C(F)(F)F)cc1	29.8
COCCOCC(=O)N1C[C@@H]2CC[C@H](Oc3ccccc3F)[C@@H]2C1	15.9
COc1cc(C(=O)Nc2nc(C)no2)ccc1OC1CCCC1	29.7
CC(NC(=O)CN1C=Nc2ccccc2S1(=O)=O)c1ccccc1 (configuration not stated)	-18.5
O=C(CCOc1cccc(F)c1)N1CCCC(n2cccn2)C1 (configuration not stated)	-18
Cc1cc(N2CCN(Cc3nccn3C)CC2)cc(C)n1	4.92
Cc1cccn2cc(CC(=O)N(CCN(C)C)CC3CCCO3)nc12 (configuration not stated)	58.5
CCn1cnnc1CNC(=O)N1CCN(CCc2ccccc2)CC1	23.4
CN(CCc1ccccc1)c1cnn(CC(=O)N2CCOCC2)c(=O)c1	20.2
CCCN1CCN(CC(O)c2ccc(OC(F)(F)F)cc2)CC1 (configuration not stated)	33.7
Cc1cc(C)c(CNC(=O)N2CCCC2c2cc(C)on2)c(=O)[nH]1 (configuration not stated)	81.3
Cc1nn(C)c(N2CCOCC2)c1CNC1CCC(O)CC1 (configuration not stated)	9.14
CS(=O)(=O)N1CCCC(c2cccc(-c3ccccc3F)n2)C1 (configuration not stated)	12.675
COc1nc2ccn(CCc3cnccn3)c(=O)c2cc1C#N	72.6
COc1ccnc(CN(C)C(=O)CSc2nnc(N)s2)c1	71.4
Cc1nc(C)n(C2CCCN(C(=O)CCn3ccnn3)C2)n1 (configuration not stated)	-10.3

SMILES	INHIBITION [%]
c1ccc(NC[C@@H]2CCC[C@@H]3CN(Cc4nccs4)C[C@@H]32)nc1	51.2
Cc1nccn1-c1ccc(CNS(=O)(=O)N2CCCC(C)C2)cn1 (configuration not stated)	37.7
CC(C)Cc1noc(CN2CCCC2c2noc(C3CC3)n2)n1 (configuration not stated)	-31.5
Nc1cc(-c2c[nH]nc2C2CCN(C(=O)C3CCCC3)C2)ccn1 (configuration not stated)	31.75
CN(C)C(=O)[C@H]1C[C@H]2CN(c3ncccn3)C[C@@H]1O2	-5.63
O=C(CN1CC(c2nc(-c3ccco3)no2)C1)NCC1CCCO1 (configuration not stated)	17.7
CN(CC(=O)N1CCCC1c1ccccn1)Cc1ccccc1 (configuration not stated)	26.6
O=C([C@H]1CCS(=O)(=O)[C@@H]2CN(CCc3ccccc3)C[C@H]12)N1CCCC1	39.3
Cc1ccc(C(=O)O)c(N2CC(C)(C)[C@@](C)(O)C2)n1	16.2
CC(C)c1cc(C(=O)N2CCC3(CCc4ccccc4C(=O)N3)C2)on1 (configuration not stated)	22.45
Cn1c(N)nnc1SCc1ccc(Cl)cc1Br	11.6
O=C1Nc2ccccc2CN(CC=Cc2ccccc2)C12CCNC2 (configuration not stated)	35.8
COCCn1ccnc1C1CCCN(C(=O)CSc2nnc(C)o2)C1 (configuration not stated)	20.9
Cn1cc(CCC(=O)N2CCCN(c3ncccc3C#N)CC2)cn1	37.4
OC1(Cn2ccc3ncccc32)CCN(Cc2cccs2)CC1	64.1
Cc1cccc(N2CCC3(CCCN(C(=O)Cc4cccnc4)C3)C2)n1 (configuration not stated)	17.5
COc1ccc(CNc2c(C)nn(C(C)C)c2C)cc1OC	62.8
CCNc1cc2c(nn1)CCN(C(=O)CC1CCCCC1)C2	30.2
Cc1nc2ccc(C(=O)N3CCN(CCO)[C@@H]4CS(=O)(=O)C[C@@H]43)cc2o1	22.3
CCOCC1CN(Cc2ccco2)Cc2nccn2C1 (configuration not stated)	10.7
Cc1cc(NC2CCCN(Cc3ccc(F)cc3)C2)n2nc(C)cc2n1 (configuration not stated)	67.3
Cc1nc(C)c(C(=O)N2CCc3nnc(C4CCCCN4C)n3CC2)s1 (configuration not stated)	-12.4

SMILES	INHIBITION [%]
CN1CCOC(CN(C(=O)CN2CCCC2=O)c2nccs2)C1 (configuration not stated)	48.1
Cc1cnc(-c2nc(NC3CC3)ncc2-c2onc(C)c2C)cn1	0.301
Cc1nc(C)n(CC2CCCN(CC(=O)N3CCCC3)C2)n1 (configuration not stated)	7.67
CC(C)(C)c1coc([C@@H]2COCCN2Cc2ccccn2)n1	-37.4
O=C(CN1CCCCC1)Nc1ncc(Br)cc1Br	27.8
c1ccc(Cc2nnc(CN3CCn4c(nnc4C4CC4)C3)o2)cc1	21.5
O=C(Cc1ccccc1)N1CCC2(CC1)CN(c1ncccn1)CCO2	50.9
CCc1nc2n(n1)CC(NCc1nc(C)c(C)o1)CC2 (configuration not stated)	46.6
CCn1nc(C)cc1C(=O)OCC1CC(=O)N(Cc2ccccc2)C1 (configuration not stated)	10.1
Cc1nn(C)c(C)c1-c1nc2cc(S(=O)(=O)N3CCCC3)ccc2n1C	-28
CC(NCc1ccc(C(N)=O)cc1)c1ccc(Cl)c(Cl)c1 (configuration not stated)	-29.2
OCC1(Cc2ccc(Cl)cc2)CCN(Cc2ccccc2O)CC1	14.6
CN1N=C(C(=O)N2CCCC(CCc3c(F)cccc3F)C2)CCC1=O (configuration not stated)	0.139
Cc1cc(O)c(OCC(=O)Nc2nc3c(s2)CCCC3)cn1	40
COc1ccc(CN2CCCCC2Cn2nc(C)nc2C)cc1F (configuration not stated)	-37.7
CCOc1cc(C(=O)N2CCOCC2)cc2occc12	36.6
Cc1noc(CNc2ccc(OC(F)F)cc2OC(F)F)n1	-29.9
COc1ccc(Cl)cc1CCNC(=O)NCc1ccncc1	-23.5
Cc1cc(C)cc(NCCC(=O)NC2CCN(C(=O)C3CC3)CC2)c1	-18.3

Source: ChEMBL document CHEMBL4513216, “Probing the Open Global Health Chemical Diversity Library for Multistage-Active Starting Points for Next-Generation Antimalarials” (ACS Infect Dis, 2020)
